The text below walks through data of the supplement of paper PMC6805474.

Values without a mark were called inactive.

Assay [1] relates to Schistosoma mansoni schistosomula (NMRI). Briefly: phenotypic severity score (0-4); higher = more antischistosomal effect, active = 2 or more. Particulars: 10 µM.
Assay [2] relates to Schistosoma mansoni schistosomula (Liberian). Briefly: drug effect (1 - score/DMSO control score) (fraction); higher = more antischistosomal effect, active = 0.5 or more; extreme values may be limits of the assay. Particulars: 10 µM. In outline: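 Drug effect was calculated by comparing the mean score of the test wells with the mean score of the DMSO wells, and any negative value was set to zero. Duplicate wells of 50 Liberian-strain S. mansoni schistosomula, mechanically transformed from cercariae and pre-incubated at least 12 h, received 10 µM compound in Medium 199 with 5% FCS at 37 °C, 5% CO2, with 0.1% DMSO in the comparison wells. Visual scoring at 10× took place at 24, 48 and 72 h on a quarter-point scale from 3 (normal) to 0 (dead), and a plate counted only if its DMSO wells averaged at least 2.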
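Wherever phenotypic severity score (0-4) is given: visual microscopic scoring of shape, motility and density changes versus 0.5% DMSO solvent controls, one point per descriptor, degeneracy or death scored 4, mean of duplicate wells.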

Consider `c1ccc(Oc2ccc(-c3cncc(-c4ccc5[nH]ccc5c4)n3)cc2)cc1`, for which the phenotypic severity score is 0 in assay [1] (24 h), 0 in assay [1] (48 h) and 2 (active) in assay [1] (72 h). The values for the drug effect in assay [2] (24 h), in assay [2] (48 h) and in assay [2] (72 h) were 0.6 (active), 1 (active) and 1 (active), respectively.
In the case of `c1ccc(C[C@@H]2CN(c3nccc(Oc4ccc(-n5ccnc5)cc4)n3)CCN2)cc1`, the phenotypic severity score in assay [1] (24 h), in assay [1] (48 h) and in assay [1] (72 h) was 0 each time. Further, the drug effect in assay [2] (24 h) is 0.1; in assay [2] (48 h), 0.111; in assay [2] (72 h), 0.188.
As to `Cc1cc(C(=O)Nc2ccc(-c3ccccc3)cc2)no1`, the phenotypic severity score in assay [1] (24 h), in assay [1] (48 h) and in assay [1] (72 h) was 0 in each case. For the same compound, the drug effect in assay [2] (24 h) was 0.1; in assay [2] (48 h) it was 0.0811; in assay [2] (72 h) it was 0.111.
Turning to `O=C1COCc2ccc(Br)cc2N1Cc1ccc(C(F)(F)F)cc1`, the phenotypic severity score in assay [1] (24 h), in assay [1] (48 h) and in assay [1] (72 h) was 0 in each case. The values for the drug effect in assay [2] (24 h), in assay [2] (48 h) and in assay [2] (72 h) were 0.297, 0.389 and 0.438, respectively.
On to `Cc1ccc(S(=O)(=O)n2cc(-c3ccnc(N)c3)c3cc(Br)cnc32)cc1`, for which the phenotypic severity score in assay [1] (24 h) is 2 (active); in assay [1] (48 h), 3 (active); in assay [1] (72 h) it was 3 (active). In addition, the drug effect in assay [2] (24 h) was 0.45; in assay [2] (48 h) it was 0.568 (active); in assay [2] (72 h), 0.515 (active).
As to `COc1ccc2nc(C)cc(OCC(=O)NCc3ccccc3)c2c1`, the phenotypic severity score in assay [1] (24 h), in assay [1] (48 h) and in assay [1] (72 h) was 0 throughout. Besides, the drug effect was 0.0526 in assay [2] (24 h), 0.0556 in assay [2] (48 h) and < 0 in assay [2] (72 h).
For the compound `O=C(Nc1cccnc1)c1c(O)c2cccc3c2n(c1=O)CC3`, the phenotypic severity score in assay [1] (24 h), in assay [1] (48 h) and in assay [1] (72 h) was 0 throughout. The drug effect is 0.182 in assay [2] (24 h), 0.2 in assay [2] (48 h) and 0.0727 in assay [2] (72 h).
As for `COc1cc(C(F)(F)F)nc2ccc(C)c(N)c12`, the phenotypic severity score in assay [1] (24 h), in assay [1] (48 h) and in assay [1] (72 h) was 0 each time. In addition, the drug effect was 0.136 in assay [2] (24 h), 0.05 in assay [2] (48 h) and 0.0526 in assay [2] (72 h).
As for `O=C(NC1CC1)c1ccc(N2CCC(Cc3ccccc3)CC2)nc1`, the phenotypic severity score in assay [1] (24 h), in assay [1] (48 h) and in assay [1] (72 h) was 0 throughout. Moreover, the drug effect in assay [2] (24 h) is 0.1; in assay [2] (48 h), 0.0811; in assay [2] (72 h), 0.167.
In the case of `O=C(C(Cc1c[nH]c2ccccc12)NS(=O)(=O)c1ccc(Cl)cc1)N1CCCCC1` (configuration not stated), the phenotypic severity score in assay [1] (24 h), in assay [1] (48 h) and in assay [1] (72 h) was 0 throughout. Also, the drug effect is 0.05 in assay [2] (24 h), 0.0811 in assay [2] (48 h) and 0.111 in assay [2] (72 h).
For the compound `CN1CCN(c2cc(-c3ccc(F)cc3)nc(-c3ccncc3)n2)CC1`, the phenotypic severity score in assay [1] (24 h), in assay [1] (48 h) and in assay [1] (72 h) was 0 in each case. Further, the drug effect is 0.182 in assay [2] (24 h), 0.35 in assay [2] (48 h) and 0.345 in assay [2] (72 h).
`CCC(C)NC(=O)c1ccc(NC(=O)C2(c3ccccc3)CCCC2)cc1` (configuration not stated): the phenotypic severity score in assay [1] (24 h), in assay [1] (48 h) and in assay [1] (72 h) was 0 each time. In addition, the drug effect was 0.05 in assay [2] (24 h), 0.027 in assay [2] (48 h) and 0.0303 in assay [2] (72 h).
Take `O=C(C1CCN(c2nnc(-n3cccc3)s2)CC1)N1CCC(Cc2ccccc2)CC1`: the figures for the phenotypic severity score in assay [1] (24 h), in assay [1] (48 h) and in assay [1] (72 h) were 1, 1 and 0, respectively. Further, the drug effect was 0.0526 in assay [2] (24 h), 0.111 in assay [2] (48 h) and < 0 in assay [2] (72 h).
As to `CCc1ccc([C@@H]2C[C@H](C(F)(F)F)n3ncc(C(=O)NCc4ccc(OC)cc4)c3N2)cc1`, the phenotypic severity score in assay [1] (24 h) is 1; in assay [1] (48 h) it was 1; in assay [1] (72 h) it was 0. Besides, the drug effect in assay [2] (24 h) is 0.1; in assay [2] (48 h), 0.111; in assay [2] (72 h), 0.0556.
Turning to `CCc1ccc(C(NCc2nc(N)nc(N(C)C)n2)C(C)C)cc1` (configuration not stated), the phenotypic severity score in assay [1] (24 h), in assay [1] (48 h) and in assay [1] (72 h) was 0 each time. The results for the drug effect in assay [2] (24 h), in assay [2] (48 h) and in assay [2] (72 h) were < 0, < 0 and 0.111, respectively.
On to `COc1ccccc1OCCCCn1c(C2CC2)nc2ccccc21`, for which the phenotypic severity score in assay [1] (24 h), in assay [1] (48 h) and in assay [1] (72 h) was 0 each time. Moreover, the figures for the drug effect in assay [2] (24 h), in assay [2] (48 h) and in assay [2] (72 h) were 0.136, 0.2 and 0.182, respectively.
As to `C[C@]1(O)C[C@@H](c2nc(-c3ccc4ccc(-c5ccccc5)nc4c3)c3c(N)nccn32)C1`, the phenotypic severity score in assay [1] (24 h), in assay [1] (48 h) and in assay [1] (72 h) was 0 each time. The drug effect in assay [2] (24 h) was 0.05; in assay [2] (48 h) it was 0.027; in assay [2] (72 h), 0.111.
Consider `Cc1nc(-c2ccccn2)nc(N2CCC(Cc3ccccc3)C2)c1Cl` (configuration not stated), for which the phenotypic severity score in assay [1] (24 h), in assay [1] (48 h) and in assay [1] (72 h) was 0 throughout. Besides, the drug effect in assay [2] (24 h) is 0.15; in assay [2] (48 h), 0.1; in assay [2] (72 h), 0.333.
Regarding `CC(C)(CN)c1nc(-c2ccc(Cl)c(O)c2)c(-c2ccnc(N)n2)[nH]1`, the phenotypic severity score in assay [1] (24 h), in assay [1] (48 h) and in assay [1] (72 h) was 0 in each case. The drug effect in assay [2] (24 h) was 0.15; in assay [2] (48 h), 0.167; in assay [2] (72 h), 0.312.
For the compound `CC(C)(C)OC(=O)N1CCC(Cn2nc(-c3cnc4ccccc4c3)c3c(N)ncnc32)CC1`, the phenotypic severity score in assay [1] (24 h) was 1; in assay [1] (48 h), 4 (active); in assay [1] (72 h) it was 4 (active). Further, the drug effect in assay [2] (24 h) was 0.405; in assay [2] (48 h) it was 0.444; in assay [2] (72 h) it was 0.688 (active).
`O=C(NCCN1CCCC1)c1cc(NCCN2CCOCC2)nc2ccc(Cl)cc12`: the phenotypic severity score in assay [1] (24 h), in assay [1] (48 h) and in assay [1] (72 h) was 0 in each case. Also, the results for the drug effect in assay [2] (24 h), in assay [2] (48 h) and in assay [2] (72 h) were 0.15, 0.222 and 0.438, respectively.
On to `COc1ccc(C2CC(c3cccs3)=NN2C(=O)c2ccco2)cc1OC` (configuration not stated), for which the phenotypic severity score in assay [1] (24 h), in assay [1] (48 h) and in assay [1] (72 h) was 0 each time. Moreover, the drug effect in assay [2] (24 h) was 0.1; in assay [2] (48 h) it was 0.135; in assay [2] (72 h) it was 0.167.
